Source: PubChem
ClpP mod = qHTS Assay for Activators of ClpP; AID 651965, 2013; purified B. subtilis ClpP, FRET peptide cleavage, 20 min; 340,000 tested, 1.9% active; ATP-dependent Clp protease proteolytic subunit (Bacillus subtilis (strain 168)), P80244; Potency, µM (doses to about 57.5 µM), without a hit: at the top dose activity change, negative = active; active = well fitted falling curve with a large enough effect; inconclusive = small, poorly fitted or top-dose-only effect; inactive = no such curve, though single readings can be large or run the other way; note: potency is the fitted concentration of half-maximal effect; the source files actives as falling curves though it sought activators and does not explain the sign; nearly all actives have a fitted effect of over 65% in size
Target sequence (P80244 whole entry, looked up): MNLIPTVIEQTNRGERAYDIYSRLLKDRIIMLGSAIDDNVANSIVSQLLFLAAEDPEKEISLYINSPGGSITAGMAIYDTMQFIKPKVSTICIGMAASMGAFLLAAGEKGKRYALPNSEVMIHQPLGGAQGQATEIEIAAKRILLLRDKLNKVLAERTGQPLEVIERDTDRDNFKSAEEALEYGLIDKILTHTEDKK
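FRET quenching reversal measured ClpP activation: 10 microg/mL B. subtilis ClpP at pH 8 with the FRET-FV decapeptide, read at 430 nm after 320 nm excitation. The 20-min minus 0-min signal was scaled between DMSO/no-enzyme wells and ADEP (5.8 microM final).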
D3 antag = antagonists of human D3 dopamine receptor; P35462; 360,000 tested, 2.5% active; max response, negative = inhibition, %; D3R cells, DiscoveRx beta-arrestin luminescence, antagonist mode; hits give low values; in the data active = max response below about -50%; inconclusive = no clear call, values can overlap the other calls; note: % is set by controls: 0 for no effect and ±100 for the full control effect
Target sequence (P35462 whole entry, looked up): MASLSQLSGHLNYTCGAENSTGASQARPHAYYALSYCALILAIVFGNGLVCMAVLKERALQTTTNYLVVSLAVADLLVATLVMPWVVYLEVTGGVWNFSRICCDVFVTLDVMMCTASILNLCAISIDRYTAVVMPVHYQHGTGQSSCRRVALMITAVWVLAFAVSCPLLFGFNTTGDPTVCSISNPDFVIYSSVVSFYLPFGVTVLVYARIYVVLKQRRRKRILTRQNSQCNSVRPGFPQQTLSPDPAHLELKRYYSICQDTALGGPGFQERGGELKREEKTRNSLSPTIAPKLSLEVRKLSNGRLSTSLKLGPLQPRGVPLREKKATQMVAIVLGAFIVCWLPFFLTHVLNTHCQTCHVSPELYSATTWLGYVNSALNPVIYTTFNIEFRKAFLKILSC
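Cells plated overnight at 1500 cells/well, then exposed to library compounds with dopamine controls for 90 minutes at 37 degrees C. DiscoveRx reagent added for 30–60 minutes at room temperature; luminescence read, quantitative HTS format.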
TDP1 cell CPT = DT40-hTDP1 cell growth loss with CPT | chicken DT40 Tdp1-/-;hTDP1 cells + 20 nM CPT, ATP luminescence, 48 h | Potency, µM (highest dose often 46.2 µM), for the others: at the top dose activity change, negative = growth inhibition, actives largely listed as inhibitors | 420,000 tested, 12% active | AID 686979; note: potency is the fitted concentration of half-maximal effect; % is set by controls: 0 for no effect and ±100 for the full control effect; nearly all actives have a fitted effect of over 55% in size
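Cell growth measured by CellTiter-Glo luminescence after a minimum 48 h, 37 C compound exposure with 20 nM CPT in Tdp1-knockout DT40 cells stably expressing hTDP1, seeded 400/well; qHTS titration format.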
IL-1B inflam inh = inflammasome signaling inhibition, IL-1 beta readout. THP-1 LPS/ATP IL-1B secretion, AlphaLISA, 16 h; hits give low values. activity change, % at 57.5 µM. 360,000 tested, 4.7% active; in the data active = activity change below about -50%; inconclusive = mostly about -30% to -49%; note: % is set by controls: 0 for no effect and ±100 for the full control effect
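Secreted IL-1B measured by AlphaLISA bead assay after 16 h compound exposure of THP-1 cells; compounds (final up to 57.5 uM) added 1 h before LPS (250 ng/mL) and ATP (1.25 mM) stimulation; lower signal means less secretion.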
TDP1 cell noCPT = qHTS for Inhibitors of human tyrosyl-DNA phosphodiesterase 1 (TDP1): qHTS in cells in absence of CPT. DT40 Tdp1-/- hTDP1 cells, no CPT, ATP luminescence, 48 h. Potency, µM (titrated, usually from 46.2 µM), for the others: at the highest dose activity change, negative = growth inhibition, usual class: inhibitors. 420,000 tested, 15% active; note: potency is the fitted concentration of half-maximal effect; % is set by controls: 0 for no effect and ±100 for the full control effect; nearly all actives have a fitted effect of over 55% in size
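Chicken DT40 Tdp1-/- cells complemented with human TDP1, screened without camptothecin (DMSO vehicle only), 400 cells/well. Compounds pin-transferred, cells incubated at 37 °C for at least 48 hr. Growth read as ATP-dependent luminescence (CellTiter-Glo, 30 min at RT).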
D3 ag = D3 dopamine receptor (human) agonism | max activation, % | D3R DiscoveRx beta-arrestin cells, luminescence, 90 min | P35462 | 410,000 tested, 0.58% active; in the data active = max activation above about 30%; note: 0% is about no effect
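Agonist-mode cell screen: cells plated at 1500/well and incubated overnight at 37 °C, then exposed to library compounds for 90 min at 37 °C. Detection reagent was added for 30–60 min at room temperature, and luminescence was read.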
An asterisk follows results filed as active; i = inactive; ? = inconclusive; . = no result given; ! = a repeat was not active; [ ] = remark or other dose. An excerpt weighted towards active compounds, which were near 21% of everything screened. Unless noted, calls come from the whole dose curve; as a rule, active = well fitted inhibition curve with a large enough effect; inconclusive = small, poorly fitted or top-dose-only effect; inactive = flat fitted curve, though single readings scatter.

SMILES	ClpP mod	D3 antag	TDP1 cell CPT	IL-1B inflam inh	TDP1 cell noCPT	D3 ag
CC(C)(C)C(=O)Nc1ccccc1C(=O)NCCC(=O)Nc1ccccc1	-3%	0	-21%	3	-21%	-11
CCOC(=O)c1sc2ncn(CC(=O)Nc3cc(C)cc(C)c3)c(=O)c2c1C	-1%	.	3%	.	-11%	9
CCCCNC(=O)CSc1nc(-c2ccc(OC)cc2)cc(C(F)(F)F)n1	4%	.	?	.	?	-3
Cc1c(C(=O)N(Cc2cccc(Br)c2)C2CCS(=O)(=O)C2)oc2ccc(F)cc12 (stereo unspecified)	-1%	1	?	-25	?	-12
CCC1C(=O)CC(c2ccc([N+](=O)[O-])cc2)NC1c1ccc([N+](=O)[O-])cc1 (stereo unspecified)	-1%	-25	?	-100*	?	-21
CCN(CC(=O)Nc1ccccc1C(F)(F)F)C(=O)c1oc2c(Cl)cccc2c1C	35µM*	11	-9%	-12	?	1
COc1ccc(C(C(=O)NCC2CCCO2)N(C(=O)c2snc(C(N)=O)c2N)c2ccccc2C)cc1OC (stereo unspecified)	-7%	-19	-21%	-10	?	-33
Fc1ccc(-c2cc(C(F)(F)F)nc(NCc3cccs3)n2)cc1	32µM*	-4	-17%	-8	?	-2
O=C(Cn1nnc(-c2ccc(F)cc2)n1)NC(=O)NC1CCCCC1	-4%	?	?	?	?	4
CCOCCCNC(=O)/C(C#N)=C/c1cc(Br)c(O)c(Br)c1	0%	-10	4.1µM*	?	1.6µM*	-14
Cc1cc(C)c2nc(NC(=O)C3CC(=O)N(Cc4ccco4)C3)sc2c1 (stereo unspecified)	-4%	-15	?	-71*	?	-5
Cc1ccccc1C(=O)NNS(=O)(=O)c1ccc(F)cc1	-3%	0	1%	-21	-1%	1
COc1cccc2oc3ccc(C#CC4(N)CCCCC4)cc3c(=O)c12	4%	-5	7.3µM*	-97*	3.7µM*	-16
C[n+]1cccc2cccc([O-])c21	-3%	35	-14%	3	-22%	3
COc1ccccc1C(C)Nc1nc(-c2cccnc2)nc2ccccc12 (stereo unspecified)	.	14	18µM*	?	23µM*	24
Cn1c(SCCCC(=O)c2ccc(F)cc2)nnc1-c1ccncc1	-3%	27	?	22	?	6
Cc1ccsc1C(=O)N1CCC1(C)C(=O)Nc1ccc2c(c1)OCCO2 (stereo unspecified)	-4%	17	-23%	-7	?	2
CC(=O)OCC(=O)[C@@]1(O)[C@H](C)C[C@H]2[C@@H]3C[C@H](F)C4=CC(=O)C=C[C@]4(C)[C@H]3[C@@H](O)C[C@@]21C	.	.	?	.	?	2
CC(C)CC(OC(=O)c1ccco1)C(=O)NC1CCCC1 (stereo unspecified)	.	3	-1%	3	1%	-8
O=C(CN1CCN(C/C=C/c2ccccc2)CC1)NC(=O)NC1CCCCC1	.	-65*	2%	?	-12%	-6
COc1ccccc1C1CN(CCNC(=O)c2ccc3c(c2)OCCO3)Cc2ccccc2O1 (stereo unspecified)	.	.	12%[9.04 µM]	.	?	.
Cc1ccc(S(=O)(=O)c2nc(S(=O)(=O)c3ccc(C)cc3)c(NC(C)C)s2)cc1	-2%	.	16µM*	.	?	1
CN(C)c1ccnc(Oc2ccc(C(C)(C)C)cc2)c1C#N	0%	21	?	42	16µM*	8
COc1ccc(/C(=N/Nc2ncnc3ccccc23)C(=O)O)cc1	.	-26	21µM*	45	?	-6
COc1ccc(NC(=O)[C@@H]2CCCN2S(=O)(=O)c2ccc(Cl)cc2)cc1	-1%	-15	?	-3	?	-7
SMILES	ClpP mod	D3 antag	TDP1 cell CPT	IL-1B inflam inh	TDP1 cell noCPT	D3 ag
CCC(C)[C@H](NC(=O)N1CCn2c1nc1ccccc12)C(=O)NCCc1ccc(OC)c(OC)c1 (stereo partly specified)	1%	-2	15µM*	-9	16µM*	5
C=CCC[C@@H](Cc1ccc(F)cc1)C(=O)OC[C@@H](NC(=O)[C@@H](CC=C)CC(=O)N[C@@H](CO)Cc1ccccc1)C(C)(C)C	2%	-22	23µM*	?	?	-4
CSc1cccc(CN2CCC(Oc3ccc(C(=O)N4CCCCC4)cc3)CC2)c1	2%	?	?	-88*	-25%	-15
CCCc1cc(=O)oc2cc(C)cc(OCC(=O)NCCN3CCOCC3)c12	4%	-12	-17%	-19	9%	-1
CCN(CC)S(=O)(=O)c1ccc(Cl)c(C(=O)Nc2ccc(Cl)cc2[N+](=O)[O-])c1	1%	8	5.8µM*	?	4.6µM*	14
Cc1ccc([N+](=O)[O-])cc1NC(=O)Nc1ccc(S(N)(=O)=O)cc1	-2%	-3	3%	-15	-20%	0
C=CCN(CC=C)CC(O)CN(c1cc([N+](=O)[O-])ccc1OC)S(=O)(=O)c1ccccc1 (stereo unspecified)	0%	-84*	-12%	-1	-26%	-41
CN(CC(=O)Nc1cccc(F)c1)C(=O)c1ccc(N2CCCC2)c([N+](=O)[O-])c1	.	-6	16µM*	-14	16µM*	-17
Cc1cc(/C=N/n2cnnc2)c(O)c([N+](=O)[O-])c1	1%	-63*	-1%	-4	-5%	-20
CCn1c(CSc2nc3ccccc3s2)nnc1SCC(=O)c1ccc(Cl)cc1	-3%	3	16µM*	-21	21µM*	-2
CC(NCC(O)c1ccc([N+](=O)[O-])cc1)C12CC3CC(CC(C3)C1)C2 (stereo unspecified)	-1%	-8	?	-85*	?	-17
N#Cc1c2c(c(Cl)n3c1nc1ccccc13)CCCC2	-26%	.	0.71µM*	.	0.89µM*	.
O=C(NCCCN1CCOCC1)c1ccc(NS(=O)(=O)c2ccccc2)cc1	-1%	-14	12%	i	4%	4
CC1(C)C2C(Cl)(Cl)C2(C)c2ccccc2N1C=O (stereo unspecified)	.	4	20%	7	-8%	7
O=C(NN1CCN(Cc2ccccc2Cl)CC1)c1ccc(Cl)cc1	1%	-5	?	7	12µM*	-6
COc1ccc(OC(=O)COc2ccc(Cl)cc2)cc1	.	23	-14%	12	-13%	10
COc1cccc(-c2nnc3sc(-c4ccco4)nn23)c1	-8%	10	-8%	?	-16%	0
COC(C[C@@H]1O[C@H]1C(=O)COCc1ccccc1)OC	1%	-27	16µM*	15	21µM*	-15
